Values joined by “and” are separate entries in the source; they are usually repeats but may differ in a detail not shown here. Identical values can stand only once. Out of some 5,500 compounds screened, about 2,000 (36%) were called active. About 18% were inconclusive and are not listed. Cut-off read from the data, not from the text of the source: active = normalized growth mostly below about 0.91 (no sharp cut-off); inconclusive = no clear call, values can overlap the other calls; inactive = mostly above about 0.92. The list shows a part of the results.
Test: chemical genetic growth profiling, strain panel (AID 1159580);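 note: tested at 20 µM; growth read once vehicle control cultures reached saturation at 30 °C; 1 = growth at the plate median or of vehicle wells; lower values mean less growth of the strain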
Details: S. cerevisiae deletion strains, growth OD

Measured: normalized growth

CCN(CC)CCOC(=O)C(c1ccccc1)c1ccccc1
inactive: locus YAL013W, strain DEP1, hits give low values 0.982 | locus YAL021C, strain ccr4, hits give low values 0.964 | locus YAL026C, strain drs2, hits give low values 0.975 | locus YAL030W, strain snc1, hits give low values 0.948 | locus YBL061C, strain skt5, hits give low values 0.965 | locus YBR009C, strain hhf1, hits give low values 0.99 | locus YBR021W, strain FUR4, hits give low values 0.989 | locus YBR023C, strain chs3, hits give low values 0.957 | locus YBR171W, strain sec66, hits give low values 0.971 | locus YBR229C, strain ROT2, hits give low values 1 | locus YBR231C, strain swc5, hits give low values 0.967 | locus YBR279W, strain paf1, hits give low values 0.971 | locus YCL011C, strain gbp2, hits give low values 0.948 | locus YCL016C, strain dcc1, hits give low values 0.987 | locus YCL029C, strain bik1, hits give low values 0.979 | locus YCL069W, strain vba3, hits give low values 0.976 | locus YCR088W, strain abp1, hits give low values 0.968 | locus YDL005C, strain med2, hits give low values 0.958 | locus YDL035C, strain GPR1, hits give low values 0.988 | locus YDL040C, strain nat1, hits give low values 0.972 | locus YDL074C, strain BRE1, hits give low values 1.01 | locus YDL101C, strain DUN1, hits give low values 0.995 | locus YDL134C, strain PPH21, hits give low values 0.997 | locus YDL185W, strain tfp1, hits give low values 0.96 | locus YDL192W, strain arf1, hits give low values 0.989 | locus YDR001C, strain nth1, hits give low values 0.964 | locus YDR069C, strain doa4, hits give low values 0.936 | locus YDR101C, strain arx1, hits give low values 1.01 | locus YDR137W, strain rgp1, hits give low values 0.994 | locus YDR159W, strain sac3, hits give low values 0.947 | locus YDR162C, strain NBP2, hits give low values 0.961 | locus YDR195W, strain ref2 0.889 | locus YDR297W, strain sur2, hits give low values 0.974 | locus YDR318W, strain mcm21, hits give low values 0.986 | locus YDR334W, strain swr1, hits give low values 0.943 | locus YDR335W, strain msn5, hits give low values 0.976 | locus YDR388W, hits give low values 1 | locus YDR392W, strain spt3, hits give low values 1.01 | locus YDR502C, strain sam2, hits give low values 1 | locus YEL003W, strain gim4, hits give low values 0.972 | locus YEL037C, strain rad23, hits give low values 0.973 | locus YEL061C, strain CIN8 (second series), hits give low values 0.957 | locus YEL061C, strain CIN8, hits give low values 0.987 | locus YER015W, strain faa2, hits give low values 0.984 | locus YER016W, strain bim1, hits give low values 0.976 | locus YER110C, hits give low values 0.968 | locus YER111C, strain swi4, hits give low values 0.957 | locus YER155C, strain BEM2 (second series), hits give low values 0.951 | locus YER155C, strain BEM2, hits give low values 1.01 | locus YER167W, strain BCK2, hits give low values 0.993 | locus YFR010W, strain ubp6, hits give low values 0.959 | locus YGL078C, strain dbp3, hits give low values 0.987 | locus YGL086W, strain mad1, hits give low values 0.995 | locus YGL167C, strain pmr1, hits give low values 0.962 | locus YGL173C, strain kem1, hits give low values 0.98 | locus YGL227W, strain vid30, hits give low values 0.961 | locus YGL240W, strain doc1, hits give low values 0.963 | locus YGL248W, strain PDE1, hits give low values 1.01 | locus YGL253W, strain hxk2, hits give low values 0.97 | locus YGR135W, strain pre9, hits give low values 0.955 | locus YGR229C, strain SMI1, hits give low values 0.979 | locus YGR252W, strain gcn5, hits give low values 0.994 | locus YHR013C, strain ard1, hits give low values 0.964 | locus YHR027C, strain rpn1, hits give low values 0.971 | locus YHR030C, strain SLT2, hits give low values 0.981 and 0.995 | locus YHR079C, strain IRE1 (second series), hits give low values 0.99 | locus YHR079C, strain IRE1, hits give low values 0.986 | locus YHR094C, strain hxt1, hits give low values 0.993 | locus YHR129C, strain ARP1, hits give low values 0.99 | locus YHR142W, strain chs7, hits give low values 0.967 | locus YHR200W, strain rpn10, hits give low values 0.975 | locus YIL066C, strain RNR3, hits give low values 1 | locus YIL073C, strain SPO22, hits give low values 0.935 | locus YIL125W, strain kgd1, hits give low values 1 | locus YIR030C, strain dcg1, hits give low values 0.987 | locus YJL092W, strain hpr5, hits give low values 0.964 | locus YJL095W, strain BCK1 (second series), hits give low values 0.973 | locus YJL095W, strain BCK1, hits give low values 1.02 and 0.981 | locus YJL115W, strain asf1, hits give low values 0.949 | locus YJL129C, strain trk1, hits give low values 0.972 | locus YJL134W, strain LCB3, hits give low values 0.989 | locus YJL154C, strain vps35, hits give low values 0.959 | locus YJL164C, strain tpk1, hits give low values 0.993 | locus YJL166W, strain qcr8, hits give low values 0.958 | locus YJL168C, strain set2, hits give low values 1 | locus YJL187C, strain SWE1 (second series), hits give low values 1.01 | locus YJR043C, strain POL32, hits give low values 0.998 | locus YJR066W, strain TOR1, hits give low values 0.963 | locus YKL009W, strain mrt4, hits give low values 0.959

Reference: PubChem BioAssay AID1159580 (chemical genetic matrix, 2015)
